# Measurements reported in PubChem BioAssay (EPA / NIEHS).
# Calls of active or inactive are those of the source. Rule for the calls: active = hit-call score of the fitted dose curve at least 0.9, where 1 is the maximum; inactive = score below 0.9.
# Experiment: ATG_GRE_CIS: Attagene CIS-FACTORIAL HepG2 Assay for human Glucocorticoid Response Elements (GRE) (AID 2282947)
# Settings: HepG2 GRE cis-reporter, Attagene multiplex mRNA; actives raise or lower the signal
# Summary of the method: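 HepG2, transient cis-reporter transfection, 24 h. Reporter mRNA: RT-PCR then CE, fluorescence. Fit both directions vs DMSO.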
row,SMILES,outcome
1,FC(F)(F)C(F)(F)C(F)(F)C(F)(F)CCI,inactive
2,Cc1ccc(S(=O)(=O)NCl)cc1,inactive
3,Cc1cc(C)cc(O)c1,inactive

# Experiment: ATG_ISRE_CIS: Attagene CIS-FACTORIAL HepG2 Assay for human Interferon Regulatory Factor 1 (IRF1) binding to an Interferon-Stimulated Response Element (ISRE) (AID 2282948)
# Settings: HepG2 ISRE cis-reporter (Attagene), mRNA transcription readout; actives raise or lower the signal
# Summary of the method: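 Uses HepG2 liver cells transfected with cis-regulated reporters and measures mRNA 24 h post-dosing through RT-PCR, primer-extension labelling and capillary electrophoresis, with DMSO as negative control.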
row,SMILES,outcome
1,Nc1ccc(S(=O)(=O)Nc2nccs2)cc1,inactive
2,C=C(C)C(=O)OCC(F)(F)C(F)(F)C(F)(F)F,inactive
3,O=P(O)(O)OCCC(F)(F)C(F)(F)C(F)(F)C(F)(F)C(F)(F)C(F)(F)F,inactive
4,CC(=O)Nc1ccc(N=Nc2cc(C)ccc2O)cc1,inactive
5,FC(F)(F)C(F)(F)C(F)(F)C(F)(F)CCI,inactive
6,CCc1c(Br)c(Br)c(Br)c(Br)c1Br,inactive
7,CC(C)(C)c1ccc(OC2CCCCC2O)cc1 (stereo not given),inactive
8,CC(C)OC(=O)c1ccccc1C(=O)OC(C)C,inactive
9,OC[C@@H](O)[C@@H](O)[C@H](O)[C@@H](O)CO,inactive
10,CN(C)Cc1ccccc1O,inactive
11,CCc1ccc(C(c2ccc(CC)cc2)C(Cl)Cl)cc1,inactive
12,CC(C)c1ccccc1N,inactive
13,C1COCCN1,inactive
14,COC(=O)CCC(F)(F)C(F)(F)C(F)(F)C(F)(F)F,inactive
15,C=CC(=O)OCC(F)(F)C(F)(F)C(F)(F)C(F)(F)C(F)(F)C(F)(F)C(F)(F)F,inactive
16,O=S(=O)(O)c1ccc2ccccc2c1,inactive
17,CCCCC(CC)COP(=O)(O)OCC(CC)CCCC (stereo not given),inactive
18,COC(=O)C1CCC(C(=O)OC)CC1 (stereo not given),inactive
19,Nc1cc(Cl)c(N)c(Cl)c1,inactive
20,O=C(O)C(F)(F)C(F)(F)OC(F)(F)F,inactive
21,CC(C)=CCCC(C)CCOC(=O)C(C)C (stereo not given),inactive
22,N=C(N)C(F)(F)C(F)(F)C(F)(F)C(F)(F)C(F)(F)C(F)(F)C(F)(F)F,inactive
